This is an account of results in PubChem BioAssay AID2314 (National Center for Advancing Translational Sciences (NCATS), 2010).

Structures are written as SMILES. The whole screen tested about 300,000 compounds, of which about 37,000 (12%) were called active. Cut-off read from the data, not from the text of the source: active = max response mostly above about 13% (no sharp cut-off); inactive = mostly below about 14%. For the sample, actives were picked, then their nearest neighbours and some compounds at random.

A short description of this experiment: Cycloheximide Counterscreen for Small Molecule Inhibitors of Shiga Toxin. Note: read at 38.3 µM for the half of the compounds with a filed dose; 0% is about no effect. The following applies: cell reporter, cycloheximide protein synthesis inhibition counterscreen; active compounds read high.
With `O=C(c1ccc2ccccc2n1)N1CCN(c2ccccc2Cl)CC1`, the max response is 25.6% (active). `Cc1cccc(OCC(=O)NCCNC(=O)c2cccnc2)c1`: the max response is -6.99% (inactive). In the case of `COc1cccc(CC2(CO)CCCN(CC3=Cc4cc(OC)ccc4OC3)C2)c1` (stereo unspecified), the max response is -0.657% (inactive). Turning to `Cc1onc(-c2ccc(Cl)cc2)c1-c1ccnn1S(=O)(=O)c1ccc(Cl)cc1`, the max response is 9.73% (inactive). On to `Cc1ccnc(N2CCN(C(=O)CSc3nc4ccccc4nc3N3CCCCC3)CC2)c1`, for which the max response is -5.65% (inactive).

In the case of `CC(C)CC(NC(=O)C1CCCN1C(=O)[C@@H](C)NC(=O)OCc1ccccc1)C(=O)NCC(N)=O` (stereo partly specified), the max response was 18.5% (inactive). In the case of `Nc1cccc(CCc2nc3ccccc3[nH]2)c1`, the max response was 24% (active). Turning to `COc1ccc(Nc2cc(=O)oc3ccccc23)cc1`, the max response was -1.7% (inactive). As for `O=C(O)/C=C/C(=O)NNc1ccc([N+](=O)[O-])cc1`, the max response was 10.2% (inactive).

For `CCN(CC)S(=O)(=O)c1ccc(NC(=O)c2cccnc2Cl)c(NC(=O)c2cccnc2Cl)c1`, the max response was -1.75% (inactive). To `FC(F)Oc1ccc(NC(=S)NCc2ccco2)cc1Cl` belongs 11.2% (inactive). Consider `COc1ccc(CNc2ncnc3ccccc23)cc1`, for which the max response is -4.12% (inactive). In the case of `Cc1ccc(/C(N)=N/OC(=O)COc2ccc(Cl)c(C)c2)cc1`, the max response was -3.46% (inactive). With `Cc1cc(-c2n[nH]c(=S)n2-c2ccc(C)c(C)c2)no1` the figure was 10.2% (inactive); with `COc1ccc(N(Cc2cc3cc(OC)ccc3[nH]c2=O)S(C)(=O)=O)cc1`, -1.64% (inactive); with `CCCCn1c(SCC(=O)N2CCOCC2)nc2c1c(=O)n(C)c(=O)n2C`, -6.86% (inactive).

With `COCCN(C(=S)Nc1cccc(Cl)c1C)C(C)c1ccco1` (stereo unspecified), the max response was 5.55% (inactive). Turning to `Cc1cccc(N2CCN(C(=O)CCS(=O)(=O)c3ccc4c(c3)NC(=O)C(C)S4)CC2)c1C` (stereo unspecified), the max response was -1.44% (inactive). Turning to `CC(C)C(=O)Nc1c(C(=O)c2ccc(F)cc2)oc2ccccc12`, the max response is -1.75% (inactive). To `CS(=O)(=O)N1CCc2cc(C(=O)Nc3ccccc3Br)ccc21` belongs 30.9% (active); to `Cc1ccccc1CSc1nnc(-c2ccccn2)n1N`, 27% (active). To `O=C(Nc1cccnc1Cl)c1cc(-c2cccc(Cl)c2)on1` belongs -5.45% (inactive). To `CC(C)c1nnc(NC(=O)CCC(=O)N2CCN(c3cccc(Cl)c3)CC2)s1` belongs 4.84% (inactive); to `COc1ccc(Cl)cc1NC(=O)NCC1CCN(Cc2ccccc2F)CC1`, -0.34% (inactive). On to `CCOC(=O)N1CCN(C(=O)C2CCN(S(=O)(=O)c3cc(Cl)ccc3OCC)CC2)CC1`, for which the max response is 11.3% (inactive). Consider `CCCC(=O)N=c1sc2cccc(F)c2n1C`, for which the max response is -3.69% (inactive). To `Cc1cc2c(cc1C)NC(c1ccccn1)C1=C(CC(C)(C)CC1=O)N2` (stereo unspecified) belongs 28% (active); to `CCOC(=O)C1CCCN(C(=O)c2cncc(Br)c2)C1` (stereo unspecified), -3.79% (inactive). As to `COc1ccccc1Cc1nc(-c2ccc(C)cc2)no1`, the max response is 35.3% (active). With `Cc1ccccc1NC(=O)N1CCCC1C(=O)NCc1ccccc1` (stereo unspecified) the figure was -1.83% (inactive); with `CCN(CC)S(=O)(=O)c1ccc(C)c(NC(=O)COc2ccc(Br)cc2Cl)c1`, -3.99% (inactive); with `COc1cc(CCC(=O)Nc2ccncc2Cl)cc(OC)c1OC`, -2.42% (inactive). `CSc1nc2ccc(NC(=O)c3c(F)cccc3F)cc2s1`: the max response is 48.4% (active). For `O=[N+]([O-])c1ccccc1NCc1ccc(Cl)cc1`, the max response is 19.5% (active).

For `COC(=O)C(=Nc1ccccc1)/C(C(=O)C(=O)N(C)c1ccccc1)=C(\O)c1ccc(Cl)cc1`, the max response was 23.6% (active). To `COc1ccc(/C=C2/C(=O)N(c3ccccc3)N=C2C)c(OC)c1` belongs -1.9% (inactive); to `Cc1ccc2[nH]c(=O)c(CN3CCCCC3)c(-c3ccccc3)c2c1`, -4.55% (inactive); to `COc1ccc(CCNc2ncnc3c2nnn3Cc2ccccc2)cc1`, -1.82% (inactive). `Cc1nc(-c2ccc([N+](=O)[O-])cc2)c(-c2ccccc2)o1`: the max response was -2.35% (inactive). To `Cc1nn(-c2ccccc2)c(C)c1NC(=O)COc1ccc(Cl)cc1Cl` belongs -1.6% (inactive); to `CNC(=O)c1ccsc1NC(=O)c1ccc(S(=O)(=O)N2CCc3ccccc32)cc1`, -2.6% (inactive).

`O=C(NCc1ccc(Cl)cc1)C1CCN(S(=O)(=O)c2cccs2)CC1`: the max response is -3.46% (inactive). With `O=C1N=C(N2CCOCC2)S/C1=C\C=C/c1ccccc1` the figure was 44.4% (active); with `CC1CC(C)CN(CC(=O)N2c3ccccc3CCc3ccccc32)C1` (stereo unspecified), -3.85% (inactive); with `Cc1cc(C)c2nc(N3CCC(C(=O)NCCN4CCOCC4)CC3)sc2c1`, -2.32% (inactive). For `O=C(NC(=S)Nc1cc(C(F)(F)F)ccc1N1CCOCC1)c1ccc(-c2cccc(Cl)c2)o1`, the max response was 12.2% (inactive).

For the compound `c1ccc(-c2cc3c(NCC4COc5ccccc5O4)ncnc3s2)cc1` (stereo unspecified), the max response is 9.76% (inactive).

As to `CSCCC(NC(=O)COc1ccccc1)C(=O)Nc1ccc(C)cc1` (stereo unspecified), the max response was 4.05% (inactive). Regarding `COc1cccc(NCCC(=O)c2cccc([N+](=O)[O-])c2)c1`, the max response was 34.7% (active). As to `COc1ccc(CCNC(=S)N2CCN(S(=O)(=O)c3ccc(Cl)cc3)CC2)cc1`, the max response is -4.46% (inactive).

`CC(C)=C1SC(N2CCN(c3cccc(C)c3)CC2)=NC1=O`: the max response was -1.33% (inactive). For `COc1cccc(CNC(=O)CCC2CCCN(C(=O)c3ccoc3C)C2)c1` (stereo unspecified), the max response is 5.76% (inactive). On to `Cc1ccc(NC(=O)c2cc3ccccc3o2)cc1`, for which the max response was 43.9% (active).

As to `c1ccc(-c2cnc(CN3CCN(c4ccccc4)CC3)o2)cc1`, the max response is 7.72% (inactive). As for `CCOC(=O)c1c(-c2ccccc2)oc2ccc(OCC(=O)NN)cc12`, the max response is -3.08% (inactive). Turning to `COc1ccc(NS(=O)(=O)c2cccc3nsnc23)cc1Cl`, the max response is -2.31% (inactive). Turning to `O=C(O)CSCC(=O)Nc1cccc(C(F)(F)F)c1`, the max response was -6.91% (inactive).

Turning to `O=C(/C=C/Nc1ccccc1)c1cnc(-c2ccccc2)s1`, the max response was 1.67% (inactive). As to `c1ccc(CCN2CN=C(Nc3nc4ccccc4o3)NC2)cc1`, the max response is 13.2% (inactive). In the case of `CC1CCN(S(=O)(=O)c2ccc3c(ccn3CC(=O)O)c2)CC1`, the max response is -6.07% (inactive). Regarding `CC(C)CN(CC(C)C)C(=O)CN1c2cccc3cccc(c23)S1(=O)=O`, the max response is 0.92% (inactive).
